# Data from paper PMC13494018.
# Molecular target: CD276, Q5ZPR3
# Sequence (Q5ZPR3 whole entry): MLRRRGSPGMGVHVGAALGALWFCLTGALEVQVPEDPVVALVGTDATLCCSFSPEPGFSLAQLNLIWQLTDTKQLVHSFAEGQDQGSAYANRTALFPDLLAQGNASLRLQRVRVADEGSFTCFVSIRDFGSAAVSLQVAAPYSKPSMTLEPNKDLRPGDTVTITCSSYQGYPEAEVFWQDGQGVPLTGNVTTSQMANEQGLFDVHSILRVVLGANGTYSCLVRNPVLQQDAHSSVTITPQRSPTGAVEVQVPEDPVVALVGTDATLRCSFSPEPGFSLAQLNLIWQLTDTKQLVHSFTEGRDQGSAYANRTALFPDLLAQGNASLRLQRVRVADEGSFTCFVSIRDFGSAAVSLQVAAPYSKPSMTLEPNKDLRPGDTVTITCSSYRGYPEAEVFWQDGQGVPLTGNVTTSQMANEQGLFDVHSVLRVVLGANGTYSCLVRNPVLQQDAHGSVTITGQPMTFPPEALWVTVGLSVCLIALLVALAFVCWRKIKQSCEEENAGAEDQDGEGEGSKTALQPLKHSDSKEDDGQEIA
row,Binder,binding in a display sort
1,d1r8_design_ppi_296_dldesign_0_cycle1_af2pred (protein) SAAAKAAAEAAKQRVDGLAQMAIASPALLPHMEAMAKRAAAAVAALDPALGAEVEKYAKEQMAKAKAAVAAAAAAA,not found (inactive)
2,d1r8_design_ppi_314_dldesign_0_cycle1_af2pred (protein) ALEEAKKAAEEAKAAAAEARAYFDAAGLTGAGNGFYNNTKKRAEELLKEAEEGSEEEAKKARKELERLKETAEKMLEVAKGVYAAAQA,not found (inactive)
3,d1r8_design_ppi_321_dldesign_0_cycle0_af2pred (protein) SAEENKKRLIAAAEAAFKNFSAEAERLEAEGKKEEAAKVYEQLAELLEQMRESAKATAGEEGAKEIEKLLEEAKKKLEEVK,not found (inactive)
4,d1r8_design_ppi_356_dldesign_0_cycle1_af2pred (protein) VLEAVSAALSLAEEAAELDPRAGHALLTYANAVWNPATLEKGRKTAREKAKEFKKRAEEEDGERARKAAELLEKAIEEAEKLLKEA,not found (inactive)
5,d1r8_design_ppi_364_dldesign_0_cycle0_af2pred (protein) DLERAAEEAERLAEETLARAAAGEITLEELAEAHRRIGELIERVAASGELAERVARRASRLMNQALTALA,not found (inactive)
6,d1r8_design_ppi_364_dldesign_0_cycle1_af2pred (protein) ALEEAAREARELADETLAAAKAGTINLEELAARFNEAGRLIREVEALGELAEEVGRYVSRKFNEALTALL,not found (inactive)
7,d1r8_design_ppi_373_dldesign_0_cycle0_af2pred (protein) DQETTGNLVLAAAKANAGVEEADKAIEAAEKAAKDPKLKEKAEEAKKLIEEAKKATPEEAKKLLKEAAKLVNEALRAYSA,not found (inactive)
8,d1r8_design_ppi_373_dldesign_0_cycle1_af2pred (protein) SEELIKNLLLAASKALAGVESAPEAIKAAEEAAKDPRLKEDAEKAKKLIKAAIKATPEEAAKLLKKAAKLLNDALRKYTS,not found (inactive)
9,d1r8_design_ppi_393_dldesign_0_cycle1_af2pred (protein) EREELAERLEKAARLLEEGAASDSPGLLAARAWAAANVAPPEWAARLREVSRAALANVEEGRKLAKELAEELRKEAERLRKEL,not found (inactive)
10,d1r8_design_ppi_401_dldesign_0_cycle1_af2pred (protein) MEKVEKAKKGLEQATELAKAMVPEKAEEFEKIRKEGVEEAKKAAGDPEKAAEILAKARNEILRNGIKAAMAAAKAAA,binds (active)
11,d1r8_design_ppi_443_dldesign_0_cycle0_af2pred (protein) SAAAALLARTAAAIVAQTRALVGDAKAAEAQALADAAVAAAKAGDYAKAGALLTELLKLAAEARREKAAAEAAAAA,not found (inactive)
12,d1r8_design_ppi_443_dldesign_0_cycle1_af2pred (protein) SPAAALLARTAAAIAAQTVREVGPARAAELQALADAATAAAEAGDFTTAGELLEELLRLAAEARAEKAAAERAAAA,not found (inactive)
13,d1r8_design_ppi_454_dldesign_0_cycle1_af2pred (protein) AAEAQARAEKAEKLMREAVELVKADPTPEAVKEAEKLIAEAAKLATGSAEKHAAANAARALRTRGPEAAEVQAKLFVEMIKT,not found (inactive)
14,d1r8_design_ppi_467_dldesign_0_cycle1_af2pred (protein) AEAEAAVASLVEFVKAILDAAATQDPRLAPAAEEALALMEAGDFDEAARLFLAAGAAAGPAAAALARAAANAMRLAAEAAAAI,not found (inactive)
15,d1r8_design_ppi_534_dldesign_0_cycle1_af2pred (protein) AAALAAEAAALAQEALANIAEADALAKKADPEIGKIYEEAARHFMRGVSLAQRGDLERAKKEIEEGKKLFEKAKELEKKKKEKE,not found (inactive)
16,d1r8_design_ppi_543_dldesign_0_cycle0_af2pred (protein) AAAQTAHAQAVLDTLIALALRKAAEDPAAARAALESAKLVAEGVKATGDAATGAAAQAKVDAAGAEVAAAAA,not found (inactive)
17,d1r8_design_ppi_566_dldesign_0_cycle1_af2pred (protein) MTPEEAREMGERIREAAKRSVEEAVKAIEEAKEKLSPELKPLADRAIELAKRSPEAGANLATTALHIEALS,not found (inactive)
18,d1r8_design_ppi_587_dldesign_0_cycle0_af2pred (protein) SEYRREAEELRERVERIEKRMREAKTAEEAREVLREAQRVAAEAARLAVQAAADGADQEVLDEINEVLSRALEVAREASRKARELE,not found (inactive)
19,d1r8_design_ppi_588_dldesign_0_cycle1_af2pred (protein) AAEDKALAAAMAAEAEKVIAEAAKQTPAEANKLAATFAEKAFALAKEHPGAAAALNAAAFKVLTGAMKAIQAQSA,not found (inactive)

row,Binder,binding in a display sort
1,d1r8_design_ppi_590_dldesign_0_cycle1_af2pred (protein) LEEVKKKLKELAELAKSAGKWNPETGKQVVKSLLRVAESEAKRLAGDPEAAEKVKKYGEELAKEAEKEIKEVAAA,not found (inactive)
2,d1r8_design_ppi_616_dldesign_0_cycle0_af2pred (protein) DAERQAALEEAKKEAERAKKAAEEAIKAAAKDPEAQKKLEEARENLEAALKWAEETNGDVTTWKGVTALARMVLQAAEGIKKKAEA,not found (inactive)
3,d1r8_design_ppi_616_dldesign_0_cycle1_af2pred (protein) DAAREAALKEAKEEFEKAEKEAEEAIKAAKDDPEAQKKLKELRESAKAALENAEKTKADVTTYKGVKALARMLLQTAEGVKKAAEA,not found (inactive)
4,d1r8_design_ppi_647_dldesign_0_cycle0_af2pred (protein) KEELVKQAESLEKFAKLAAEGASPEAKPLFEKAAEKFRKAAEAAKENPEEGEKLMAEGRKLLAEGMRLEIQLR,not found (inactive)
5,d1r8_design_ppi_661_dldesign_0_cycle1_af2pred (protein) DVVAEARELAARAEEAAERARADPAASQEVVDLFRQAAGYARNALLLAEGTPESQAQAARLLERARRLFEEAERRFRADVAAAA,not found (inactive)
6,d1r8_design_ppi_667_dldesign_0_cycle0_af2pred (protein) SAAAAAALAAARATAVAALTAGTGLAPEEAAALAAAMTDDQIFAIANLNAANPAAGQALAANLAAQVRRELA,not found (inactive)
7,d1r8_design_ppi_679_dldesign_0_cycle0_af2pred (protein) AEAQKLLEKAKKLAEEAKKIAKESGDEEAKRIAEGAKKMAELAKAALAAGDSAAAMQAYLAGVKTLYEAAKEEAKRKA,not found (inactive)
8,d1r8_design_ppi_716_dldesign_0_cycle1_af2pred (protein) AVEAALAEARAVLERAKEAAKRLKEVGTPEEQKLAEELVALGETALKQAEADGTLATARGALAAARLALQGLEGLLERALARRAAAA,not found (inactive)
9,d1r8_design_ppi_723_dldesign_0_cycle1_af2pred (protein) EEAQKKIKELGEKAAELAKKNVEEGAEALKEAAKLAAKAQPASAEQILKHGEAVAERAKTLSPEEAATLVRNAGKVFAQL,not found (inactive)
10,d1r8_design_ppi_735_dldesign_0_cycle1_af2pred (protein) SEAAEKALKAVEAAIEVVETGTPEEALAATKAAAEVAKKAAEAAGNLGAQIKATADAAVKATAADKAAGLAKLRTLATLLRAYAEA,not found (inactive)
11,d1r8_design_ppi_742_dldesign_0_cycle1_af2pred (protein) AAAAAAKAAAAAAAQAALRSLRDLAARAKAAEAAGDPEAAAKYRAAAEQWADIAIASAKQAGTEATVAAEAAALLAA,not found (inactive)
12,d1r8_design_ppi_744_dldesign_0_cycle1_af2pred (protein) STAEKAVKLVEETAKKGIAEAKADPAKVPAAAKELAKKGKEAAKLIGSTGLAVGIGNLAKTAIAFPEQAPDYFASAAALAKEVAE,not found (inactive)
13,d1r8_design_ppi_780_dldesign_0_cycle1_af2pred (protein) AAATLAALTAAFGRLVELGAEAIRANPALAPEVNKLLGTASKAAIAGIRDPSLAEAALKTIEAQLKKVEELLKKAK,not found (inactive)
14,d1r8_design_ppi_790_dldesign_0_cycle0_af2pred (protein) AAAAAQAATATAIRSRGTNRMLTRILALPASASEAELRAIVEEEAERARAEMLAAGVSPELAEAAVEHILRIGEQAIAAR,not found (inactive)
15,d1r8_design_ppi_791_dldesign_0_cycle0_af2pred (protein) SENEKKLEEVKKKLEEAKKAAEEDPKAGAALAIETIELAKKAAEEAKKNGDEKTAEEANKLAHEAMKLAAKALAKAAA,not found (inactive)
16,d1r8_design_ppi_811_dldesign_0_cycle0_af2pred (protein) AQEAADQAAFEAAKAGLEKATEAAVGMLEALGEEEAAKEVREFAEKAKKEAEKLTPKEGAELYGKAANEILRRTSQVAAQAVA,not found (inactive)
17,d1r8_design_ppi_811_dldesign_0_cycle1_af2pred (protein) AEEEEAERAREEAKESLLAARDTAVGILTAAGLTDKAKEVEKYAEEALKEAEKLTPEEAAKLYGEAANRILTDTIAAASAAVA,not found (inactive)
18,d1r8_design_ppi_824_dldesign_0_cycle1_af2pred (protein) AEAERRRAEVLALFDEAVAAGSPELARAAAERAAELNPERAEDIRQQGEIAAALMPFSPRAARALMRTVAA,not found (inactive)
19,d1r8_design_ppi_832_dldesign_0_cycle0_af2pred (protein) AAEAAALKAQIEAAIAQMREETRRAAERDVEEGGRVASAATQQITKLVSQLAKVDPAAGAEAMALLTEAMREVQAYLDAERAARA,not found (inactive)
